Only some compounds are listed: those with a hit (about 3% of all), similar ones and a draw of the others.
MITF act – increases MITF-driven TRPM1 promoter luciferase signal | SK-MEL-5 TRPM1-promoter luciferase, 24 h; % of positive control, neutral wells = 0 | activation, % at 12.5 µM | 300,000 tested, 0.75% active | AID 588334;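 active = mean activation of at least 80% with every replicate also reaching 80%; inconclusive = mean reaches 80% but some replicate falls short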;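 also: 0% = neutral control wells and 100% = parthenolide positive control wells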
Wnt bcat act – activators of Wnt/beta-catenin signaling. 300,000 tested, 1.2% active. activation, % at 9.35 µM. Wnt/beta-catenin reporter cell assay, activator, plate reader; in the data active = activation above about 30%, passing the limit was not always enough; inconclusive = no clear call, values can overlap the other calls;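 also: 0% = neutral control wells and 100% = positive control wells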
Statin myotox sup – suppressors of simvastatin-induced myotoxicity in C2C12 myotubes. ATP luminescence, 48 h; scaled: DMSO 0, geranylgeraniol control 100. AID 602340. 330,000 tested, 0.78% active. rescue of ATP level, % at 7.49 µM;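 active = mean ATP rescue above about 67%, or every replicate alone reaching that limit, limit read from the data, passing the limit was not always enough; inconclusive = no clear call, values can overlap the other calls; inactive = mean under the limit and some replicate under it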;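 also: myotubes were challenged with 10 µM simvastatin during compound exposure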
esBAF inh – SWI/SNF esBAF complex inhibition. AID 602393. mouse ES cells, Bmi1-luciferase knock-in reporter, 24 h; 100% = twice the neutral-well signal. reporter increase, % at 12.5 µM. 350,000 tested, 2% active; in the data active = activation above about 40%; inconclusive = no clear call, values can overlap the other calls;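 also: 0% = median of the plate's neutral control wells and 100% = double that signal; a rise in the Bmi1 reporter signal indicates esBAF inhibition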
esBAF Ring1 qPCR – esBAF inhibition confirmed by Ring1 de-repression. shares compounds with esBAF inh. mouse ESC E14, Ring1 mRNA RT-qPCR fold change. fold change at 33 µM. 550 tested, under 10 active. AID 743176;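 active = Ring1 gene expression raised more than 2-fold over untreated cells in both replicates at either tested dose; inconclusive = only one replicate above 2-fold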;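 also: Ring1 transcript normalised to actin housekeeping signal by TaqMan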
Fgf4 repress – represses Fgf4 in mouse ESCs, confirming esBAF inhibition; mouse ESC E14, Fgf4 mRNA qPCR fold change; hits give low values; shares compounds with esBAF inh; 550 tested, 4% active; AID 743177; Fgf4 expression fold change at 33 µM;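 active = Fgf4 expression under 0.8 fold of control in both repeat measurements at one or both tested doses; inconclusive = under 0.8 fold in just a single repeat measurement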;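 also: Fgf4 transcript normalised to actin in duplex TaqMan qPCR; cells exposed to compound for 24 h before lysis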
Bmi1 derepress – de-represses Bmi1 in mouse ESCs, confirming esBAF inhibition. shares compounds with esBAF inh. mouse ESE14 ES cells, Bmi1 mRNA qPCR fold; hits give high values. fold change at 33 µM. 550 tested, under 10 active;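 active = Bmi1 expression fold change above 6 at either tested concentration, seen in replicate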;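 also: higher fold means more Bmi1 de-repression and stronger esBAF inhibition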
A549 tox SP – cytotoxicity in A549 cells | shares compounds with esBAF inh | plate reader | cell viability change % (negative = cytotoxic), % at 25 µM, hits read low | 550 tested, under 10 active; call rule not given here
HepG2 cytotox SP – HepG2 cell cytotoxicity at single point; shares compounds with esBAF inh; plate reader; hits give low values; activity change, negative = inhibition, % at 25 µM; 550 tested, 4% active; AID 743189; in the data active = activity change below about -50%
HEK293 tox SP – HEK293 cell cytotoxicity at single point | 550 tested, 3% active | activity change, negative = inhibition, % at 25 µM, hits read low | plate reader | AID 743190 | shares compounds with esBAF inh; in the data active = activity change below about -38%, passing the limit was not always enough
* marks the source's active call; other numbers are inactive results; ? = inconclusive; nt = no result shown.

SMILES	MITF act	Wnt bcat act	Statin myotox sup	esBAF inh	esBAF Ring1 qPCR	Fgf4 repress	Bmi1 derepress	A549 tox SP	HepG2 cytotox SP	HEK293 tox SP
CC1CCc2c(sc(NC(=O)c3cccn3C)c2C(N)=O)C1 (centres undefined)	37	8	5	71*	1.1	1	1.5	-11	-17	-19
CC1CCN(C(=O)CCc2nnc(-c3ccccc3)o2)CC1	24	?	8	74*	0.94	0.94	1.3	-3	-10	-6
c1ccc(-c2csc(Nc3cccnc3)n2)nc1	57	nt	-31	61*	1.1	1.1	1.3	-15	-14	-6
COc1ccc(CNC(=O)c2ccc(-c3ccccc3)cc2)cc1	56	nt	9	62*	1.3	1.1	1.4	1	-46	-4
CO[C@H]1CN(C)C(=O)c2cc(NS(=O)(=O)c3cn(C)cn3)ccc2OC[C@H](C)N(Cc2cccc(F)c2)C[C@H]1C	nt	nt	0	-2	nt	nt	nt	nt	nt	nt
CCC(=O)N1C[C@H](C)[C@@H](OC)CN(C)C(=O)c2cc(NC(=O)Nc3ccccc3)ccc2OC[C@H]1C	nt	nt	-2	0	nt	nt	nt	nt	nt	nt
Cc1ccc(CNC(=O)C2CCC(=O)N(CCc3ccc(Cl)cc3)C2)cc1 (centres undefined)	75	8	15	56*	1.2	0.93	1.7	-5	3	2
COc1cccc(C(=O)NN=C2CCCC2)c1	-4	7	3	-1	nt	nt	nt	nt	nt	nt
COCC#Cc1cnc2c(c1)C(=O)N([C@H](C)CO)C[C@@H](C)[C@@H](CN(C)C(=O)c1cnccn1)O2	nt	nt	-12	-2	nt	nt	nt	nt	nt	nt
CS(=O)(=O)c1cccc(-c2csc(N3CCC(C(N)=O)CC3)n2)c1	50	9	0	68*	1.2	0.86	1.3	-6	2	-6
Cc1ccc(NC(=O)C2CCCN(c3ncccn3)C2)cc1C (centres undefined)	52	11	1	55*	1.2	0.93	1.6	-6	-32	-10
Cc1ccc(CNC(=O)c2ccc(Cn3cc(-c4ccc(C)cc4)nc3-c3ccncc3)cc2)cc1	nt	47*	6	99*	1.4	1	1.9	-9	21	-14
CC1(C)Cc2c(c(N3CCCC3)nc3sc(C(=O)Nc4ccccc4)c(N)c23)CO1	51	9	10	59*	1.4	1	0.96	-12	-12	-11
C[C@H](CO)N1C[C@H](C)[C@H](CN(C)S(=O)(=O)c2cccs2)Oc2c(NS(=O)(=O)c3cn(C)cn3)cccc2C1=O	nt	nt	28	-4	nt	nt	nt	nt	nt	nt
O=C(O)c1ccc2noc(-c3ccccc3)c2c1	53	nt	6	82*	1.1	?	1.5	3	9	2
C[C@@H]1CCCCO[C@H](CN(C)S(=O)(=O)c2cn(C)cn2)[C@@H](C)CN([C@@H](C)CO)C(=O)c2cc(NS(=O)(=O)c3cn(C)cn3)ccc2O1	nt	nt	nt	3	nt	nt	nt	nt	nt	nt
CCN(C(=O)CN1C(=O)S/C(=C\C=C\c2ccccc2)C1=O)C1CCS(=O)(=O)C1 (centres undefined)	11	4	23	55*	0.97	?	2	-1	-27	4
O=C(N/N=C/c1ccc(Cl)cc1Cl)c1n[nH]c2c1CCCC2	65	nt	nt	nt	nt	nt	nt	nt	nt	nt
C[C@@H]1CCCCO[C@@H](CN(C)S(=O)(=O)c2cccs2)[C@@H](C)CN([C@@H](C)CO)C(=O)c2cc(NC(=O)Nc3ccc(C(F)(F)F)cc3)ccc2O1	nt	nt	-59	2	nt	nt	nt	nt	nt	nt
CC1CC1C(=O)Nc1nc2ccc(S(C)(=O)=O)cc2s1 (centres undefined)	18	2	-11	10	nt	nt	nt	nt	nt	nt
CCC(C)c1ccc(NC(=O)C2CC2)cc1 (centres undefined)	46	23	-49	74*	1.1	0.84	1.7	-13	-10	-4
O=C(c1ccco1)N1CCN(c2nc3ccsc3c(=O)s2)CC1	43	5	8	39	nt	nt	nt	nt	nt	nt
CCc1ccc(NC(=O)C2CCCN(S(=O)(=O)c3cccs3)C2)cc1 (centres undefined)	-18	-6	-34	2	nt	nt	nt	nt	nt	nt
CCOC(=O)c1c(C)[nH]c(/C(C)=N/NC(=O)c2cccnc2)c1C	nt	-5	-2	16	nt	nt	nt	nt	nt	nt
CN(C)c1ccc(C=Cc2nccc3ccccc23)cc1	nt	3	3	70*	1.5	1.1	4.2	-48	-75*	-63*
SMILES	MITF act	Wnt bcat act	Statin myotox sup	esBAF inh	esBAF Ring1 qPCR	Fgf4 repress	Bmi1 derepress	A549 tox SP	HepG2 cytotox SP	HEK293 tox SP
O=C(CC(=O)c1ccccc1)c1ccccc1	46	1	-2	86*	1.3	0.82	1.8	-5	-18	-3
CC(C)NC(=O)N(C)C[C@@H]1Oc2ncc(C#CC3CCCCC3)cc2C(=O)N([C@H](C)CO)C[C@H]1C	nt	nt	26	1	nt	nt	nt	nt	nt	nt
C[C@@H]1CN([C@@H](C)CO)S(=O)(=O)c2ccc(C3=CCCC3)cc2O[C@H]1CN(C)C(=O)C1CC1	nt	nt	-18	nt	nt	nt	nt	nt	nt	nt
CCCc1cc(=O)oc2cc(O[C@@H]3O[C@H](CO)[C@@H](O)[C@H](O)[C@H]3O)ccc12	3	-1	8	1	nt	nt	nt	nt	nt	nt
Oc1ccc(-c2nccc(-c3ccccn3)n2)cc1	101*	24	6	60*	1.3	1	1.4	2	9	11
COc1cccc(N2CCN(c3cnc4ccccc4n3)CC2)c1	50	8	nt	nt	nt	nt	nt	nt	nt	nt
